Laboratory results from the supplement of paper PMC11732987, “Enantioselective OTUD7B fragment discovery through chemoproteomics screening and high-throughput optimisation” (Communications Chemistry, 2025).

Experiments:
Experiment in all cases: log2 ratio of Biotin-Ahx-Ub-VS probe labelling (fragment/DMSO); higher = less target engagement (more negative = stronger competition), active = hit call of the paper (q ≤ 0.05, log2 ratio ≤ -1)
Details in all cases: compound concentration: 200 uM; treatment time: 3 h
[1] = target: USP34 (UniProt Q70CQ2)
Outline: (§1)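 Triplicate samples of HEK293T lysate, 495 µg each, received fragment at 200 µM or vehicle for 3 h, followed by Biotin-Ahx-Ub-VS (0.5 µM final) for 1 h. After NeutrAvidin enrichment of labelled DUBs and LysC/trypsin digestion, peptides were run by diaPASEF LC-MS/MS. The values are average log2 fragment/vehicle ratios from global-median-normalised Spectronaut label-free quantities, tested by unpaired t-test on proteins having ≥2 unique peptides.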

[2] = target: T1, USP36 (UniProt Q9P275)
T1 sequence (whole entry): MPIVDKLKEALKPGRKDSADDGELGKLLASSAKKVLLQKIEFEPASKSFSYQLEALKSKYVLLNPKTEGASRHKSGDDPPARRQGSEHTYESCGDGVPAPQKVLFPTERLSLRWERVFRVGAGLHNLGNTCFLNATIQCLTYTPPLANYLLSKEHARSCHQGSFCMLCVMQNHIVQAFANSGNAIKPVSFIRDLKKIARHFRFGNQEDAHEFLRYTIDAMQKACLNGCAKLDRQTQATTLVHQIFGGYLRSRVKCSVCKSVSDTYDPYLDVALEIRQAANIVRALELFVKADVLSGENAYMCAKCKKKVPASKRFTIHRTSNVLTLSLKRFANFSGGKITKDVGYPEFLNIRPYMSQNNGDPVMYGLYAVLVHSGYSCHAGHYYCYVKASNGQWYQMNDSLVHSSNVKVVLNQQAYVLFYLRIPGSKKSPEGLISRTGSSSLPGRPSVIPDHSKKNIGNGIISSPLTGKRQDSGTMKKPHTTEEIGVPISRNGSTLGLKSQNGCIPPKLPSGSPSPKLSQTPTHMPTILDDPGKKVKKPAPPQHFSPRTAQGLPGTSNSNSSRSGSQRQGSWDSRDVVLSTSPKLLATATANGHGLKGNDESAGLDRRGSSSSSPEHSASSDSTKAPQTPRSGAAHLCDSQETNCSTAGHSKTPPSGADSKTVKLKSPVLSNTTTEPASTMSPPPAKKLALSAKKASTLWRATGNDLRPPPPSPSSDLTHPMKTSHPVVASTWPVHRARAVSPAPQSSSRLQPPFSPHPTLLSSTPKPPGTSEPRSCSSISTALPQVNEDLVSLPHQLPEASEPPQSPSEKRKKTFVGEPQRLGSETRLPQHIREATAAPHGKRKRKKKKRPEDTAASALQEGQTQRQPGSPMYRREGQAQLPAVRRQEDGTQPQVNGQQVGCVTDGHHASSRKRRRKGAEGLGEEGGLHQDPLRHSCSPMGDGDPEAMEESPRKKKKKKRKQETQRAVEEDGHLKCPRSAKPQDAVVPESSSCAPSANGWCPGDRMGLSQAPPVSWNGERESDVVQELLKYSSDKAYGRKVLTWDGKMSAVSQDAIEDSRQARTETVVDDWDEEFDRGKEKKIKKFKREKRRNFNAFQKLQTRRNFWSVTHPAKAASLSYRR
Outline: as §1

[3] = target: T2, USP38 (UniProt Q8NB14)
T2 sequence (whole entry): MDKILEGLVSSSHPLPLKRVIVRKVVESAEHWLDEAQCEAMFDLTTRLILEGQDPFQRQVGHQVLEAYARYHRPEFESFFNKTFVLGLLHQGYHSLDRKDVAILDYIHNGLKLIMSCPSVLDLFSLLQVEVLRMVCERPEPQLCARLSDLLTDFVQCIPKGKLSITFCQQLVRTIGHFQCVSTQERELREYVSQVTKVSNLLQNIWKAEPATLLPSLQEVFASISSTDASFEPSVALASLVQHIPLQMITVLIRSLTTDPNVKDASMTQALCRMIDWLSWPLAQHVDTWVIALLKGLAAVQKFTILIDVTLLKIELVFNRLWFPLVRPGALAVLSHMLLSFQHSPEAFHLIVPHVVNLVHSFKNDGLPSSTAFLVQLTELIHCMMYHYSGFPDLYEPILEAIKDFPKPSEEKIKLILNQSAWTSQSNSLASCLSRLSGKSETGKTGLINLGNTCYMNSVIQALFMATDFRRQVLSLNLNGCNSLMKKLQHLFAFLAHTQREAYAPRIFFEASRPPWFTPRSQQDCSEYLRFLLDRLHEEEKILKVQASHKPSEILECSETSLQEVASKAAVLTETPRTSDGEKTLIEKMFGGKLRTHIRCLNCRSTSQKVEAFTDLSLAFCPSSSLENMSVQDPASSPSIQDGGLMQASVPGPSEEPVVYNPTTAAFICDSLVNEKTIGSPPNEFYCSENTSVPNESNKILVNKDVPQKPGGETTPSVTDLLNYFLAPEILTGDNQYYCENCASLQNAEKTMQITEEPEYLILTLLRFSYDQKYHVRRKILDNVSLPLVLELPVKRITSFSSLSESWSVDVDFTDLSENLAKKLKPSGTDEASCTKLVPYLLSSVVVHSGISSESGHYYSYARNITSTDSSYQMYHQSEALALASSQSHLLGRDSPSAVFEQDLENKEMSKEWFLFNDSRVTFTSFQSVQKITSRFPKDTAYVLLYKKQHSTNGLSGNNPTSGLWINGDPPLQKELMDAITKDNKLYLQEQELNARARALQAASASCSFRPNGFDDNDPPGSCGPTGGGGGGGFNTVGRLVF
Outline: as §1

[4] = target: T3, USP39 (UniProt Q53GS9)
T3 sequence (whole entry): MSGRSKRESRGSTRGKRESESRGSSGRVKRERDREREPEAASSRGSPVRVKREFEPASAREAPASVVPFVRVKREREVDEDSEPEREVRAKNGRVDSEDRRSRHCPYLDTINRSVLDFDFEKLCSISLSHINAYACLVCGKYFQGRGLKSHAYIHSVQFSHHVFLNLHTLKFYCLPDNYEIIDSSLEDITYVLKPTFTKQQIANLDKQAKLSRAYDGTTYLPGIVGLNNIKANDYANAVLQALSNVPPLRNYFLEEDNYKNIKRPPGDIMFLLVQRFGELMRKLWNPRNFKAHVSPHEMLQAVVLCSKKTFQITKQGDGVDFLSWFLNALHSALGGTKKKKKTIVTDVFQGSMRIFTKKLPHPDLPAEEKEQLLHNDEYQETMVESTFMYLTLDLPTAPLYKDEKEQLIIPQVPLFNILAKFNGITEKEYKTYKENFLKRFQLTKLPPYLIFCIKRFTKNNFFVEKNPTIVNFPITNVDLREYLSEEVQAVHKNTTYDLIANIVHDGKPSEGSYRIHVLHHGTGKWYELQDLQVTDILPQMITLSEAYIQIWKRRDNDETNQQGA
Outline: as §1

[5] = target: T4, USP4 (UniProt Q13107)
T4 sequence (whole entry): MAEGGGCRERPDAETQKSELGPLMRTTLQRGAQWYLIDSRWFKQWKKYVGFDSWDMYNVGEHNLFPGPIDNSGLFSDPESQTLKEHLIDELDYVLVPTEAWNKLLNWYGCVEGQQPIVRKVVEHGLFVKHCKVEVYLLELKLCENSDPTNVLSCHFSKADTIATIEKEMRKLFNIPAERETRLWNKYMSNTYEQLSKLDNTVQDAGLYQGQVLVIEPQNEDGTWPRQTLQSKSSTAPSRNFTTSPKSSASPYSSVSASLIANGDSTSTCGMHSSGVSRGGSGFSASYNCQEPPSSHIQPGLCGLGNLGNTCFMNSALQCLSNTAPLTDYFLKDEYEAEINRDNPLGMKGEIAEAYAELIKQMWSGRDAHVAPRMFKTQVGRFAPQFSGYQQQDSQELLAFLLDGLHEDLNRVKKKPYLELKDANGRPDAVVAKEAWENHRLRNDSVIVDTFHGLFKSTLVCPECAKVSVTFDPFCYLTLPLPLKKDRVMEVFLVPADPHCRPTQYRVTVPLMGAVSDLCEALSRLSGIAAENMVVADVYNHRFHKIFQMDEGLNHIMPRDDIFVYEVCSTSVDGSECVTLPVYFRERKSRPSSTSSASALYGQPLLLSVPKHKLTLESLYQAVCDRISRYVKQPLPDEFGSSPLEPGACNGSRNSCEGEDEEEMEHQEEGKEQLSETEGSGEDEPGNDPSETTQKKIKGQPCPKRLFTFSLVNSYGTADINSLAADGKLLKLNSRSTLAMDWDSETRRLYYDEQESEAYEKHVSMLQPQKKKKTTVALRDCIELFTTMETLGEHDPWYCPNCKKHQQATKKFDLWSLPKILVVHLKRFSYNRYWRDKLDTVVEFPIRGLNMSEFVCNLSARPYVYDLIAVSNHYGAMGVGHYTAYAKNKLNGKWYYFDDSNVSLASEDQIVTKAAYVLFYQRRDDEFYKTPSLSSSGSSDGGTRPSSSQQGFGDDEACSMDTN
Outline: as §1

Measured: log2 ratio of Biotin-Ahx-Ub-VS probe labelling

Chain of USP34 (Q70CQ2 whole entry, the tested form may be a part): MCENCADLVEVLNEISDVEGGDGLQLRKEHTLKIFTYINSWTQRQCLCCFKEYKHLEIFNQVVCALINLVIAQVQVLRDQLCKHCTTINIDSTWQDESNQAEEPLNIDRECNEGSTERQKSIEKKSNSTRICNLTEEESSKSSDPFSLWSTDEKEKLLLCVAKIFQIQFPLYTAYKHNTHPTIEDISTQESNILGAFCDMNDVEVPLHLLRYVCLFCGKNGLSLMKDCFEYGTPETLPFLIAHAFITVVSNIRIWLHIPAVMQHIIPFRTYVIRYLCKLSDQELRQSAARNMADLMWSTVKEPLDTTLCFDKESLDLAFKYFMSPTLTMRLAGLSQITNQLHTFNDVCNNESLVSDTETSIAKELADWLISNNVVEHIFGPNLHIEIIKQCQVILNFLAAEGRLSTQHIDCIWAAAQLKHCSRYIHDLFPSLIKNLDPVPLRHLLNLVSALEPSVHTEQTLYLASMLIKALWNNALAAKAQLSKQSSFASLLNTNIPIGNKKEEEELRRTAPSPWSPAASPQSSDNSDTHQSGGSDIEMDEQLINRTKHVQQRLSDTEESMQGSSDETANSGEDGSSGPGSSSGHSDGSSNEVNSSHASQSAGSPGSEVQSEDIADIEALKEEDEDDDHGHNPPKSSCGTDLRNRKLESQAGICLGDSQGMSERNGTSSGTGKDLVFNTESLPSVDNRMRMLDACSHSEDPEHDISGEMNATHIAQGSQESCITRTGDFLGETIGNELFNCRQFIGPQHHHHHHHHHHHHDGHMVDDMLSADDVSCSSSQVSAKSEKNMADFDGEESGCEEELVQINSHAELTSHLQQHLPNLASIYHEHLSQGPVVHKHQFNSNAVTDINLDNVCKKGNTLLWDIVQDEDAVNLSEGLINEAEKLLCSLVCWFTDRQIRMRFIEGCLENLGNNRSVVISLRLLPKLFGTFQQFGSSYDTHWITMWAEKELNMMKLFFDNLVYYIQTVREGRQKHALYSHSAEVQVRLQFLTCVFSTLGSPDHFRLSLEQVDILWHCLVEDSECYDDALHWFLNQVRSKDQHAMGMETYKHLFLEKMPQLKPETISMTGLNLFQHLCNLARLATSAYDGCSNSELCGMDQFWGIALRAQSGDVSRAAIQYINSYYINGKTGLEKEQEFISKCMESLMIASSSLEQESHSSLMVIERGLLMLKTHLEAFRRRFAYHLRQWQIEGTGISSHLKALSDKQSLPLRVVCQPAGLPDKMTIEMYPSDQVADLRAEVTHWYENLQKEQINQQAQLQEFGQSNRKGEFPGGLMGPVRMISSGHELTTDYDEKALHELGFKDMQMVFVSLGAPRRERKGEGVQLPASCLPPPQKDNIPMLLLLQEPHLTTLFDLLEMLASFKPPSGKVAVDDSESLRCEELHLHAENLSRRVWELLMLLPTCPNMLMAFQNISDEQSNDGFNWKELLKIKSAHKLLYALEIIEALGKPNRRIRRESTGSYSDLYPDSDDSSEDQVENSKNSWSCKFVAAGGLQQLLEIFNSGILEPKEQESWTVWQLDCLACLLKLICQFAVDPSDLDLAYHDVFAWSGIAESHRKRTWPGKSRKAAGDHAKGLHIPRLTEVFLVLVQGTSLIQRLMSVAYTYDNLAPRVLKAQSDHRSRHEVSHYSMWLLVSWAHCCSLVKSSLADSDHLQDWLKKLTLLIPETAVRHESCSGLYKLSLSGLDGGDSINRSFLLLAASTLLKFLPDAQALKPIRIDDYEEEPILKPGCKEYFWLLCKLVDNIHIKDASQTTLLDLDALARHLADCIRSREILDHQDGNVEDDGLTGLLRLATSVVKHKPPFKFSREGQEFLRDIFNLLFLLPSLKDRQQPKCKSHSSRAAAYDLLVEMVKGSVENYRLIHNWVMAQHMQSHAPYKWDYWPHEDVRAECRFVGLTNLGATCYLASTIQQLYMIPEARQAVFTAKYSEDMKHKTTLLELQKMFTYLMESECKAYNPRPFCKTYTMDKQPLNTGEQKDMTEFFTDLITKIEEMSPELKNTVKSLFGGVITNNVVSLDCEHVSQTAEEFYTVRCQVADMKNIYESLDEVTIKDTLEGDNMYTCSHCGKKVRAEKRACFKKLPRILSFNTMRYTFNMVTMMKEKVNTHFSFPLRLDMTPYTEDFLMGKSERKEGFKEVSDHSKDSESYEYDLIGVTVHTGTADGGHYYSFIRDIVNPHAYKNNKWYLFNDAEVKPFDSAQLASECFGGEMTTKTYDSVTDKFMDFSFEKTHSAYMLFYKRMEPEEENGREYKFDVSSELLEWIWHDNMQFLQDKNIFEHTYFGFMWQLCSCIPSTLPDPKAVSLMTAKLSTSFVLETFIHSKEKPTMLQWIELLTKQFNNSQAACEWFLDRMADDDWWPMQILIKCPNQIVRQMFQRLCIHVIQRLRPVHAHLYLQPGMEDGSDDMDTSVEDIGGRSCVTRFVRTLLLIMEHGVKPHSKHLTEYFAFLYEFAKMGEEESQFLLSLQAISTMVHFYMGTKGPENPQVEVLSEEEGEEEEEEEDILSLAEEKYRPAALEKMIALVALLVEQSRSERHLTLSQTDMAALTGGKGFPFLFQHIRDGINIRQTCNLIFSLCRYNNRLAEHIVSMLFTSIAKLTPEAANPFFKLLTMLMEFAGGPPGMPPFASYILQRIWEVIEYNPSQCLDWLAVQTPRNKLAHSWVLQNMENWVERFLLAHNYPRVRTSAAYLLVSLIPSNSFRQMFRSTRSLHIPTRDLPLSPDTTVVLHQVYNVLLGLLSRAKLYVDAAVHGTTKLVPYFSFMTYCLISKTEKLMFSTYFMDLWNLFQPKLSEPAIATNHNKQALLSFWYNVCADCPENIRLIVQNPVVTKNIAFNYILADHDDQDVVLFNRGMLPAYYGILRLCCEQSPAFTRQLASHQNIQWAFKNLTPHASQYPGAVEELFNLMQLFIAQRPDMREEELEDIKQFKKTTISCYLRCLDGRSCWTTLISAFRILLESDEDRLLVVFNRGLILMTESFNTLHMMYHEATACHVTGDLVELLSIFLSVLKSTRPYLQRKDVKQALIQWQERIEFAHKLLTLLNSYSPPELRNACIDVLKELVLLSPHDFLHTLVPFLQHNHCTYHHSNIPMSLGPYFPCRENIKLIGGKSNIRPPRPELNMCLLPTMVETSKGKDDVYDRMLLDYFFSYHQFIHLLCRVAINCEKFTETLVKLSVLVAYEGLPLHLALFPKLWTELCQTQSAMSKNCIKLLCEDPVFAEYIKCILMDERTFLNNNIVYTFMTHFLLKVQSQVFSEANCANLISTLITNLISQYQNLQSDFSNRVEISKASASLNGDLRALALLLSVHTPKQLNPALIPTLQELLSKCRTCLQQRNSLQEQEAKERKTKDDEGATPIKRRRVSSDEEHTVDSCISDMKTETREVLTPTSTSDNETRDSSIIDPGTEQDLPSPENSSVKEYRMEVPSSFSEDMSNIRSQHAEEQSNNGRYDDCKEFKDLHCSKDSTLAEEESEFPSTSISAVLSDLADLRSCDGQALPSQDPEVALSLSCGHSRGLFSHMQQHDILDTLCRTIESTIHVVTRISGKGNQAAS

Cc1ccc(N2CCC(NC(=O)CCl)C2=O)cc1 (stereo not given)
inactive: [1] 0.132 | [2] -0.156 | [3] 0.0543 | [4] 0.064 | [5] 0.0879
